A short description of this assay: HT29 colon tumor cell growth inhibition, primary screen, imaging, high content imaging, 48 h, CellTiter-Glo (AID 771).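 As to condensed nuclei: condensed means Hoechst nuclear area under control median minus 1.5 SD.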 The note with it: HCS imaging cell count, at 10 µM, stronger effect = higher value; for condensed nuclei: measured here: percent cells with condensed nuclei. (In general: ATP-based viability assays read luminescence as a measure of living cells.)
The mark [1] stands for this setting: measured here: ATP CellTiter-Glo viability inhibition.

The campaign covered roughly 3,300 compounds. About 55 (2%) were called active.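 The calls were made as follows: active = growth inhibition above 90%, meaning viable cell count by imaging cut by more than 90% versus vehicle controls; inactive = growth inhibition below 90%.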 What follows is part of a selection rich in actives, with near analogues and random picks from the rest.

In the case of `Cc1ccc2[nH]c3c(N4CCCCCC4)ncnc3c2c1`, the growth inhibition is 96.6% (active) and the condensed nuclei is 38.1%. In addition, the growth inhibition under setting [1] was 93%.
The matching figures for `Fc1ccc2[nH]c3c(N4CCN(Cc5ccc6c(c5)OCO6)CC4)ncnc3c2c1`: 97.9% (active), 29% and 92.8%.
Taken in the same sequence, the figures for `CCOc1ccc(C2C(C#N)=C(N)SC(N)=C2C#N)cc1OC` were 25.3% (inactive), 0.7% and 1.94%.
The matching figures for `Cc1cc(CC(=O)O)c(C)cc1CC(=O)O`: -42% (inactive), 2.43% and -0.43%.
For `Cc1cc(=O)oc(C)c1C(=O)Nc1ccc2nsnc2c1`, the growth inhibition was 31.3% (inactive) and the condensed nuclei came to 3.08%. Moreover, the growth inhibition under setting [1] was -17.1%.
On to `Oc1ccccc1-c1nc(NCCN2CCOCC2)c2ccccc2n1`, for which the growth inhibition was 83.2% (inactive) and the condensed nuclei worked out at 16.5%. The growth inhibition under setting [1] worked out at 73.4%.
Taken in the same sequence, the figures for `Cc1cccc(-n2ncc3c(NCc4ccco4)ncnc32)c1` were 90.8% (active), 5.66% and 68.2%.
The matching figures for `C/C(=N/n1cnnc1)c1cccnc1`: -50.9% (inactive), 2.16% and -4.47%.
Taken in the same sequence, the figures for `C=CCNc1nc(N2CCOCC2)c(C#N)c2c1CN(C)CC2` were -13.1% (inactive), 0.96% and -3.95%.
Consider `CCCCOC(=O)CSC1=C(C#N)C(c2ccc3c(c2)OCO3)CC(=O)N1` (stereo not given), for which the growth inhibition was -15.7% (inactive) and the condensed nuclei was determined as 2.23%. Further, under setting [1], the growth inhibition was determined as -8.71%.
Taken in the same sequence, the figures for `CCSC1=C(C#N)C(c2cccs2)C(C(=O)OC)=C(C)N1` (stereo not given) were -14.9% (inactive), 2.41% and -4.48%.
The matching figures for `Cc1c(O)c(CN2CCCC(C)C2)cc2c3c(c(=O)oc12)CCC3` (stereo not given): -14.5% (inactive), 1.69% and -14.7%.
The matching figures for `CCn1cc(C(=O)NCc2ccccn2)c(=O)c2cc(F)c(N3CCN(C)CC3)cc21`: 15.6% (inactive), 2.93% and -1.75%.
Consider `CC(C)(C)C1CCC2(CC1)C(C#N)=C(SCC(=O)Nc1ccccc1)NC(=O)C2C#N` (stereo not given), for which the growth inhibition is 91.4% (active) and the condensed nuclei was 2.13%. For the same molecule, the growth inhibition under setting [1] was 71.8%.
The matching figures for `COC(=O)c1[nH]c2cc(OC)ccc2c1NC(=O)CN1CCC(C(N)=O)CC1`: 49.4% (inactive), 2.82% and -5.92%.
On to `COC(=O)Nc1nc2ccc(C(=O)c3ccccc3)cc2[nH]1`, for which the growth inhibition was 86.4% (inactive) and the condensed nuclei amounted to 34.6%.
Taken in the same sequence, the figures for `CC(C)(C)c1ccc(C(O)CCCN2CCC(C(O)(c3ccccc3)c3ccccc3)CC2)cc1` (stereo not given) were 98.2% (active) and 36.3%.
For `CCn1cc(C(=O)NCCc2ccccc2)c(=O)c2cc(F)c(N3CCN(C)CC3)cc21`, the growth inhibition is 97% (active) and the condensed nuclei was 14.8%. Besides, the growth inhibition under setting [1] stood at 89.7%.
Taken in the same sequence, the figures for `O=C1CCC(=O)N1CN(Cc1ccco1)CN1C(=O)CCC1=O` were -33.3% (inactive), 2.24% and -19.2%.
Take `CCCCC(=O)NC(Nc1ccc(C)cn1)(C(=O)OCC)C(F)(F)F` (stereo not given): the growth inhibition is -56.4% (inactive) and the condensed nuclei stood at 2.76%. In addition, under setting [1], the growth inhibition is -18.7%.
The matching figures for `CN(C)S(=O)(=O)Nc1ccc(NS(=O)(=O)N(C)C)c(S(=O)(=O)c2ccccc2)c1`: 17.4% (inactive), 2.1% and -14.5%.
As for `CN1CCN(Cc2c(O)c(Cl)cc3c(-c4ccccc4)cc(=O)oc23)CC1`, the growth inhibition is 8.72% (inactive) and the condensed nuclei was found to be 1.6%. The growth inhibition under setting [1] worked out at -6.84%.
Taken in the same sequence, the figures for `CCOc1ccc(-c2nnc3sc(COc4ccccc4)nn23)cc1` were 41.5% (inactive), 2.51% and -17%.
`COc1cccc(N2CCN(c3ncnc4c3[nH]c3ccc(F)cc34)CC2C)c1` (stereo not given): the growth inhibition is 91.7% (active) and the condensed nuclei came to 4.17%. Also, under setting [1], the growth inhibition was 89.4%.
Taken in the same sequence, the figures for `COc1ccc(C(C)=O)cc1CSCCC(=O)O` were -39.8% (inactive), 1.66% and -10.3%.
Taken in the same sequence, the figures for `Cc1ccc(CNC(=O)c2cc3c(=O)n4ccccc4nc3n(Cc3ccco3)c2=N)cc1` were 38.7% (inactive), 1.03% and 10.6%.
Taken in the same sequence, the figures for `CCOC(=O)c1sc2c(c1C)c(=O)c(C(=O)OCC)cn2CC` were -35.2% (inactive), 0.84% and -21.7%.
Take `Clc1ccc2[nH]c3c(NCCN4CCOCC4)ncnc3c2c1`: the growth inhibition was 90.1% (active) and the condensed nuclei came out at 8.91%. Also, the growth inhibition under setting [1] stood at 74.8%.
Taken in the same sequence, the figures for `CCOc1c(C)cc2[nH]c(CCC(=O)O)nc2c1C` were 26.2% (inactive), 2.92% and 7.89%.
The matching figures for `CCCn1nnc(NC(=O)c2cc(Br)cc(Br)c2OC)n1`: -8.21% (inactive), 7.92% and -15.1%.
The matching figures for `O=c1/c(=C/c2ccccn2)sc2n1CN(c1ccccc1)CN=2`: 1.6% (inactive), 16.2% and 3.13%.
For the molecule `CCOC(=O)c1c(-c2cccs2)csc1NC(=O)CCCC(=O)O`, the growth inhibition was 5.6% (inactive) and the condensed nuclei was 1.96%. Besides, the growth inhibition under setting [1] worked out at 4.31%.
For `COC(=O)CSc1nc2sc3c(c2c(=O)n1C1CCCCC1)CCN(C)C3`, the growth inhibition was 31.7% (inactive) and the condensed nuclei worked out at 4.17%. The growth inhibition under setting [1] was -21.3%.
`CCOC(=O)c1[nH]c2ccc(OC)cc2c1NC(=O)CCN1CCc2ccccc2C1`: the growth inhibition is 24.3% (inactive) and the condensed nuclei was determined as 9.73%. Also, the growth inhibition under setting [1] is 4.08%.
The matching figures for `CCOc1ccc(C2C(C(=O)c3ccc(C)o3)=C(O)C(=O)N2CCCN(CC)CC)cc1` (stereo not given): 17% (inactive), 1.26% and 0.35%.
Taken in the same sequence, the figures for `Cc1cccc(OCc2nc(C)cc(=O)[nH]2)c1` were 37.9% (inactive), 2.19% and 1.04%.
The matching figures for `Cc1ccc(NC(=O)CSC2=C(C#N)C(c3ccco3)C3=C(CCCC3=O)N2)cc1` (stereo not given): 18.9% (inactive), 2.42% and -18.4%.
Take `CCN(CC)c1ccc2cc(-c3nnc(-c4ccncc4)o3)c(=O)oc2c1`: the growth inhibition was 100% (active) and the condensed nuclei was determined as 1.36%. Besides, the growth inhibition under setting [1] was found to be -8.56%.
The matching figures for `C#CCSC1=C(C#N)C(c2cccs2)C(C(=O)OCC)=C(C)N1` (stereo not given): -11.7% (inactive), 1.95% and -5.67%.
Taken in the same sequence, the figures for `N=c1c2c(-c3ccccc3)c(-c3ccccc3)n(Cc3ccccc3)c2ncn1CCCn1ccnc1` were 99.7% (active), 41.1% and 97.2%.
The matching figures for `C=CCn1c(N)c(C(=O)OC(C)(C)C)c2nc3ccccc3nc21`: 56.4% (inactive), 2.73% and 24.8%.
`C=CCn1c(N)c(C(=O)Nc2ccccc2)c2nc3ccccc3nc21`: the growth inhibition is 90.9% (active) and the condensed nuclei was 18.1%. Further, under setting [1], the growth inhibition was 90.8%.
The matching figures for `CN(C)CC(O)COc1ccc(-c2ccc(C#N)cc2)cc1` (stereo not given): 71.1% (inactive), 5.66% and 51.9%.
The matching figures for `COc1cccc(C(=O)NCC(=O)n2nc(C)cc2C)c1`: -2.19% (inactive), 2.14% and -15.9%.
Taken in the same sequence, the figures for `Cc1[nH]c2ccc3c(ncn3CCC#N)c2c1C` were 3.78% (inactive), 1.79% and 2.93%.
Turning to `CCC1(C)Cc2c(sc3c2c(=O)n(C)c2nnc(SCC(=O)c4ccc(Cl)cc4)n32)CO1` (stereo not given), the growth inhibition is 0.56% (inactive) and the condensed nuclei was 13.8%. For the same molecule, the growth inhibition under setting [1] was determined as 9.73%.
The matching figures for `CC/C(C)=C1\SC(N2CCN(C(C)=O)CC2)=NC1=O`: -12% (inactive), 2.39% and -28.4%.
As for `CCC1(C)Cc2ccccc2-c2nc(NCCO)n(-c3ccccc3)c(=O)c21` (stereo not given), the growth inhibition was 60.4% (inactive) and the condensed nuclei is 2.11%. The growth inhibition under setting [1] is 4.3%.
Taken in the same sequence, the figures for `CCOC(=O)c1ccccc1OCc1cc(/C=N/n2cncn2)ccc1OC` were 28.7% (inactive), 3.97% and 6.4%.
The matching figures for `CCOc1ccc(C2/C(=C(/O)c3ccc(F)cc3)C(=O)C(=O)N2CCCN(C)C)cc1` (stereo not given): 28.1% (inactive), 5.22% and -5.46%.
The matching figures for `CCCOc1ccc(/C(O)=C2/C(=O)C(=O)N(CCCN3CCOCC3)C2c2ccncc2)cc1` (stereo not given): -41.6% (inactive), 2.83% and -15.8%.
With `Cc1ccc2[nH]c3c(NCCN4CCOCC4)ncnc3c2c1`, the growth inhibition is 45.8% (inactive) and the condensed nuclei is 3.45%. The growth inhibition under setting [1] is 24.8%.
Taken in the same sequence, the figures for `Cc1c(=O)n(OCc2c(F)cccc2F)c2ccccc2[n+]1[O-]` were 7.92% (inactive), 2.94% and 2.47%.
Taken in the same sequence, the figures for `COCCNc1oc(-c2ccc(C)cc2)nc1C#N` were 11.6% (inactive), 2.76% and -12.3%.
In the case of `CN1CCN(c2ncnc3c2[nH]c2ccc(F)cc23)CC1`, the growth inhibition was 64.5% (inactive) and the condensed nuclei amounted to 2.81%. In addition, the growth inhibition under setting [1] was 10%.
Taken in the same sequence, the figures for `c1ccc(-c2nc(NCC3CCCO3)c3ccccc3n2)nc1` (stereo not given) were 16.9% (inactive), 2.06% and 30.9%.
Taken in the same sequence, the figures for `CCNC(=O)Nn1c(C)nnc1C` were -8.98% (inactive), 1.64% and -2.65%.
The matching figures for `N#Cc1c(NCCN)nc(NCc2ccccc2)c2c1CCN(Cc1ccccc1)C2`: 93.1% (active), 30.8% and 87.7%.
Consider `O=C1[C@@H]2[C@H](C(=O)N1O)[C@H]1C=C[C@@H]2C1`, for which the growth inhibition is 1.8% (inactive) and the condensed nuclei stood at 1.79%. Under setting [1], the growth inhibition was -19.1%.
The matching figures for `CCc1ccc(NC(=O)CSC2=C(C#N)C(c3ccco3)C3=C(CCCC3=O)N2)cc1` (stereo not given): 86.5% (inactive), 11.8% and 58.1%.
The matching figures for `CCN(CC)CCNc1ncnc2c1[nH]c1ccc(OC)cc12`: 68.1% (inactive), 4.62% and 44%.
The matching figures for `COC(=O)c1ccc(C2NC(C(=O)O)CS2)cc1` (stereo not given): 16% (inactive), 1.25% and -10.7%.
As to `CN(C)CCCN1c2ccccc2CCc2ccccc21`, the growth inhibition was -27.8% (inactive) and the condensed nuclei came to 2.51%.
Taken in the same sequence, the figures for `CN1CCN(CCCN2c3ccccc3Sc3ccc(Cl)cc32)CC1` were -16.4% (inactive) and 1.86%.
Taken in the same sequence, the figures for `CC(NCCC(c1ccccc1)c1ccccc1)c1ccccc1` (stereo not given) were 95.3% (active) and 28.3%.
With `CCN1CCN(c2nc3c(C)cccn3c(=O)c2/C=C(\C#N)S(=O)(=O)c2ccccc2)CC1`, the growth inhibition is 9.15% (inactive) and the condensed nuclei stood at 2.58%. Moreover, the growth inhibition under setting [1] was 7.42%.
The matching figures for `O=C(NCCCn1ccnc1)c1cccnc1`: -11.4% (inactive), 2.67% and -30.1%.
Taken in the same sequence, the figures for `CCOc1ccc(-c2nn3c(-c4ccc(OC)cc4)nnc3s2)cc1` were 10.5% (inactive), 2.81% and 4.54%.
Taken in the same sequence, the figures for `CN1CCc2c(C#N)c(N3CCCCC3)nc(NCc3ccccc3)c2C1` were 94.8% (active), 19.2% and 84.9%.
As for `CC(C)C1Cc2c(C#N)c(N)sc(=S)c2CO1` (stereo not given), the growth inhibition is -17.8% (inactive) and the condensed nuclei was 3.02%. In addition, under setting [1], the growth inhibition came to -10.1%.
Taken in the same sequence, the figures for `O=C(O)c1ccc(COCC(F)(F)C(F)F)o1` were -17.7% (inactive), 3.29% and -10.2%.
The matching figures for `Clc1ccc(-n2ncc3c(NCc4cccs4)ncnc32)cc1`: -9.4% (inactive), 3.73% and -1.37%.
Taken in the same sequence, the figures for `Cc1c(N=Cc2c(O)n(C3CCCCC3)c(=O)[nH]c2=O)c(=O)n(-c2ccccc2)n1C` were -40.9% (inactive), 2.12% and -6.25%.
As to `CCCOc1ccc(/C(O)=C2/C(=O)C(=O)N(CCN3CCOCC3)C2c2ccccc2)cc1` (stereo not given), the growth inhibition is 6.6% (inactive) and the condensed nuclei was 3.56%. For the same molecule, under setting [1], the growth inhibition worked out at -7.42%.
The matching figures for `C=CCOC(=O)C1=C(C)NC(SCC(=O)N(CC)CC)=C(C#N)C1c1ccco1` (stereo not given): -28.4% (inactive), 2.96% and -41.1%.

Values taken from PubChem BioAssay AID771 (SRMLSC, 2007).
